Measured values published in PubChem BioAssay.
A number with no mark means an inactive call. No rule for the calls is given here.

target: Pantothenate synthetase (Mycobacterium tuberculosis (strain ATCC 25618 / H37Rv)) (UniProt P9WIL5); assay: Recombinant Mtb pantothenate synthetase (PanC) inhibitors, coupled enzyme, confirmatory (AID 375); conditions: coupled enzyme assay; at 10 µM, hits give high values;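 also: 0% = full reaction with vehicle and 100% = no enzyme background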
Sequence (P9WIL5 whole entry, looked up): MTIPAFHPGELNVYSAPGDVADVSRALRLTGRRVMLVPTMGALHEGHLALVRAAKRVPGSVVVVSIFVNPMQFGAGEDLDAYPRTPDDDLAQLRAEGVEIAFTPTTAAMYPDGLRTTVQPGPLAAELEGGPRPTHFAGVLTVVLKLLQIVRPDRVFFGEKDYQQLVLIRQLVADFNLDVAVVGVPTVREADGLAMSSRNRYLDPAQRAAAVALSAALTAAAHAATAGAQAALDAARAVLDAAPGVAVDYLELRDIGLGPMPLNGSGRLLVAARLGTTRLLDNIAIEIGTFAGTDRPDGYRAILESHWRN

Point of comparison: Cc1nc(C)c(C(=O)C2=C(O)C(=O)N(CCCn3ccnc3)C2c2ccccc2)s1 (stereo not given), inhibition 1%. Against it:
- CCn1cc(C(=O)OCC(=O)OC2CC(C)CCC2C(C)C)c(=O)c2ccc(C)nc21 (stereo not given) — higher, 5%
- Cc1ccc2c(c1)-c1c(cnn1CC(=O)NC(C)CCc1ccco1)CO2 (stereo not given) — lower, 0%
- CC(C)[C@H](NC(=O)[C@@H]1CSCN1C(=O)OC(C)(C)C)C(=O)NCC1CCC(C(=O)O)CC1 (stereo not given in full) — higher, 7%
- CCn1c(Cc2ccccc2)nnc1SCC(=O)Nc1nc2ccccc2s1 — higher, 2%
- O=C(NCc1ccccc1)N[C@@H](Cc1ccccc1)C(=O)O — the same, 1%
- COc1ccc(OC(C)C(=O)N2CCN(c3ccccn3)CC2)cc1 (stereo not given) — higher, 7%
- Cc1ccc(S(=O)(=O)Cc2ccc(C(=O)NCc3ccc4c(c3)OCO4)o2)cc1 — lower, 0%
- Cc1ccc(S(=O)(=O)C(C#N)c2nc3ccccc3nc2N2CCCCC2)cc1 (stereo not given) — higher, 2%
- Cc1cccc2cc(C(c3nnnn3C(C)(C)C)N3CCN(C(=O)c4ccco4)CC3)c(=O)[nH]c12 (stereo not given) — higher, 6%
- O=C(CN1CCCC1)Nc1ccc(NC(=O)Nc2ccccc2)cc1 — lower, 0%
- Cc1ccc(N(C(C)C(=O)Nc2ccc(S(=O)(=O)N3CCOCC3)cc2)S(C)(=O)=O)cc1 (stereo not given) — lower, 0%
- CN(C)C(=O)C12CCC(C)(c3nc4ccccc4nc31)C2(C)C (stereo not given) — higher, 4%
- COc1ccc(C2=Nn3c(nnc3-c3cccnc3)SC2)cc1 — lower, 0%
- O=S(=O)(NCC1CCCO1)c1ccc2c(c1)OCCO2 (stereo not given) — lower, 0%
- O=S(=O)(NCc1ccccc1)c1ccc2c(c1)OCCO2 — lower, 0%
- CC1=Nn2c(nnc2-c2ccc(F)cc2)SC1 — lower, 0%
- CCN(CCCNC(=O)CC1Oc2ccc(C)cc2NC1=O)Cc1ccccc1 (stereo not given) — lower, 0%
- CN(C1CCS(=O)(=O)C1)S(=O)C12CC3CC(CC(C3)C1)C2 (stereo not given) — higher, 3%
- COC(=O)CCc1c(C)c(C#N)c2nc3ccccc3n2c1N1CCCC1 — lower, 0%
- O=C1OCc2cc(NC(=O)C3CCCO3)ccc21 (stereo not given) — higher, 5%
- O=S(=O)(c1ccc(F)cc1)N1CCC(N2CCCC2)CC1 — lower, 0%
- Cc1ccc(-n2nnnc2SCC(=O)c2cc(C)n(CC3CCCO3)c2C)cc1 (stereo not given) — lower, 0%
- C=CCN=C1SCC(=O)N1S(=O)(=O)c1ccc(C)cc1 — lower, 0%
- CCN(CC)c1ccc2c(c1)C(=O)N(C)C2=O — higher, 7%
- S=c1nc(C2CC2)[nH]c2ccccc12 — lower, 0%
- Cc1n[nH]c(C)c1S(=O)(=O)Nc1ccc2c(c1)OCCO2 — lower, 0%
- COC1CCCCC1NS(=O)(=O)c1ccccc1 (stereo not given) — lower, 0%
- Cc1nc(C)c(C(=O)C2=C(O)C(=O)N(CCN3CCOCC3)C2c2ccco2)s1 (stereo not given) — higher, 9%
- CCN(CC)CCNC(=O)c1cc(S(C)(=O)=O)ccc1OC — lower, 0%
- CC(=O)Nc1ccc(S(=O)(=O)N2CCSC2c2ccccc2)cc1 (stereo not given) — higher, 7%
- Cc1ccnc(NC(=O)CCC(=O)N(CC(=O)NC(C)(C)C)C2CCCC2)c1 — lower, 0%
- O=C(COC(=O)C1=COCCO1)Nc1ccccc1Oc1ccccc1 — the same, 1%
- Cn1c(SCCN2CCCCC2)nnc1-c1ccccc1Br — lower, 0%
- CC(=O)c1cc2c(=O)c3cc(C)ccc3oc2nc1C — lower, 0%
- CC1CCCCC1NC(=O)Cn1ncc2ccccc21 (stereo not given) — lower, 0%
- CCOC(=O)Cc1nnc(NC(=O)CSc2nnc3c4ccccc4n(C(C)C)c3n2)s1 — the same, 1%
- COc1cc(OC)c(C2C(C#N)=C(N)OC3=C2C(=O)CC(C)(C)C3)cc1OC (stereo not given) — the same, 1%
- OC(CN1CCCCC1)Cn1c(C(F)(F)F)nc2ccccc21 (stereo not given) — higher, 9%
- O=C1CC(c2ccco2)=Nc2ccccc2N1 — higher, 6%
